PubChem BioAssay AID2599 (Sanford-Burnham Center for Chemical Genomics, 2010)
The whole screen tested about 330,000 compounds, of which about 5,800 (1.8%) were called active. The full list was thinned out, with actives kept by preference. A number with no mark means an inactive call.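 The calls were made as follows: active = inhibition above about 50% at the single tested dose (limit read from the data); inactive = the rest.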

target: Sentrin-specific protease 6 (Homo sapiens) (UniProt Q9GZR1); test: inhibition of human SENP6 catalytic domain – biochemical, luminescence, uHTS, primary screen (AID 2599); conditions: Recombinant SENP6 catalytic domain, aminoluciferin luminescence; at 10 µM; stronger effect = higher value;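 also: plate controls were DMSO wells with enzyme for no effect and DMSO wells lacking enzyme for full effect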
Sequence (Q9GZR1 628-1112 limits assumed): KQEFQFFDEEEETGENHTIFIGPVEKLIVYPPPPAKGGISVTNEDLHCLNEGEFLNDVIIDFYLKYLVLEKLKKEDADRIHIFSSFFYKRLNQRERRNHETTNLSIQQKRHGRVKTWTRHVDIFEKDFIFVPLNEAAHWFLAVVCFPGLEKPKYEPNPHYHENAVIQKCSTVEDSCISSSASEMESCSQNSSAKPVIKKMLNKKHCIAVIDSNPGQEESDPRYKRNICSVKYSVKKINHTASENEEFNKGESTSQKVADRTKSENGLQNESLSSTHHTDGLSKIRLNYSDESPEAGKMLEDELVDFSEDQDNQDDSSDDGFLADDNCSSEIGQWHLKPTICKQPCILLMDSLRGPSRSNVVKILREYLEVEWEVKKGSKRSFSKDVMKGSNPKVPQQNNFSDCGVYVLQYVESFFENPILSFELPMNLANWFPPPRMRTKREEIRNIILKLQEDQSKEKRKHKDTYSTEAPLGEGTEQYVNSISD

| SMILES | inhibition |
| --- | --- |
| CCCCN(C(=O)COc1ccc(NC(C)=O)cc1)C1CCS(=O)(=O)C1 (configuration not stated) | -10.3% |
| O=C(CCc1n[nH]c(=O)[nH]c1=O)N/N=C/c1ccc(Br)o1 | -16.6% |
| C/C(N)=C(\C#N)C(=O)NCCc1ccccn1 | -4.65% |
| Nn1c(Cc2cccc3ccccc23)nnc1SCC(=O)N1CC(=O)Nc2ccccc21 | -14.3% |
| CCOc1ccc2[nH]c(=O)c(C(c3nnnn3CCOC)N3CCOCC3)cc2c1 (configuration not stated) | 7.39% |
| COc1ccc(S(=O)(=O)NCC(=O)NC2CC2)cc1OC | -8.69% |
| O=C(Nc1ccc(NC(=O)c2ccco2)c(Cl)c1)c1cccc([N+](=O)[O-])c1 | 14.1% |
| Oc1cccc2ccc(/C=C/c3ccc(Br)s3)nc12 | 64.4% (active) |
| c1ccc(-n2nnnc2NC2CCCCCC2)cc1 | -14.3% |
| CC(=O)Nc1ccccc1NC(=O)c1cc(C)cc(C)c1 | 3.76% |
| Cc1cccc(N=Nc2c(C)[nH]n(-c3ccccc3)c2=O)c1 | -17.2% |
| CSC1=N/C(=C\C=C\c2cccs2)C(=O)S1 | 77.8% (active) |
| Cc1nn2c(NCCN(C)C)c3c(nc2c1-c1ccccc1)CCC3 | -33.9% |
| CN1C(=O)c2cccc3c(N)ccc(c23)C1=O | -16.2% |
| O=[N+]([O-])c1ccc(N/N=C2/CCCCC2c2ccccn2)c([N+](=O)[O-])c1 (configuration not stated) | -14.2% |
| COc1ccc(C(=O)Nc2ccc3nc(N4CCCCC4)cc(C)c3c2)cc1OC | -7.43% |
| N#C/C(=C(/O)COC(=O)COc1ccc(Cl)cc1)c1nc2ccccc2[nH]1 | -13.3% |
| CCN1CC=C2C(C#N)=C(N)C(C#N)(C#N)[C@H](c3ccoc3)[C@H]2C1 | 72.9% (active) |
| O=C(Nc1nnc(SCc2ccccc2)s1)c1ccco1 | 63% (active) |
| CCN1C(=O)c2cccc3c(N)ccc1c23 | 80.3% (active) |
| COc1ccc(/C=N/OCc2ccccc2C#N)c(OC)c1 | -10.3% |
| CCOC(=O)Cc1ncccc1C(=O)Nc1ccc(OC)cc1 | 10.7% |
| CC(=O)Oc1cccc(C(=O)Nc2ccccc2NC(=O)c2cccc(OC(C)=O)c2)c1 | 7.29% |
| CC(C)CCNC(=O)c1ccc2c(Cl)c3c(nc2c1)CCC3 | 76.2% (active) |
| O=S(=O)(c1cnccc1N1CCN(/N=C/c2ccc(Br)cc2)CC1)N1CCCCC1 | -13.3% |
| Cc1ccsc1C(=O)OCC(=O)c1cc(C)n(CC2CCCO2)c1C (configuration not stated) | 97.8% (active) |

| SMILES | inhibition |
| --- | --- |
| Cc1nn(C)cc1C(=O)c1ccccc1 | 0.575% |
| C=CCn1c(Cn2nnc3ccccc32)nnc1SCC(=O)N/N=C/c1cc(Br)cc(OC)c1O | 20.6% |
| Brc1ccc2nc(N3CCCC3)sc2c1 | 75.4% (active) |
| COc1cc(SC)ccc1C(=O)Nc1cc(C)ccn1 | 62.6% (active) |
| O=[N+]([O-])c1cccc(C2=NCCS2)c1 | -2.08% |
| Cc1cccc(C)c1NC(=O)CNC(=O)c1ccc2c(c1)OCCO2 | -7.93% |
| Cc1cc(NC(=O)Nc2ccccc2[N+](=O)[O-])no1 | 54% (active) |
| COc1ccccc1C(=O)NCCC(=O)NC(C)CCc1ccccc1 (configuration not stated) | -4.44% |
| Cc1ccc(S(=O)(=O)Nc2nc3ccccc3nc2N2CCc3ccccc3C2)cc1 | 72.3% (active) |
| Cc1c(NC(=O)C(C)OC(=O)c2ccccc2O)c(=O)n(-c2ccccc2)n1C (configuration not stated) | -6.6% |
| O=C(COc1ccccc1)N1CCN=C1SCc1cccc(F)c1 | -16.4% |
| N=c1c2c3c(sc2ncn1N)CCCCC3 | -21.7% |
| O=C(CCN1CCc2ccccc2C(O)(c2ccccc2)C1)c1ccc2c(c1)OCCO2 (configuration not stated) | -26.4% |
| O=C(NC(=S)N1CCc2ccccc21)c1ccco1 | 7.02% |
| COc1ccccc1CCC(=O)OCC(=O)N1CCN(S(=O)(=O)c2ccc(C)cc2C)CC1 | -9.38% |
| CCC(C)Cn1c(O)cc2nn(-c3nc4ccccc4s3)c(=O)c-2c1C (configuration not stated) | -3.5% |
| COc1cc2ccccc2cc1C(=O)Nc1ccncc1 | -5.66% |
| CC(C)C(=O)NCc1cc(-c2ccc(Cl)cc2)no1 | -26.7% |
| O=C(Nc1ccccc1)O/N=C1/CCCc2occc21 | -12.8% |
| CCN(c1ccccc1)S(=O)(=O)c1cccc(C(=O)NCc2ccccc2CN2CCOCC2)c1 | -16.6% |
| CCNC(=S)N1CCN(S(=O)(=O)c2ccc(Cl)s2)CC1 | -2.28% |
| c1ccc(CCc2nc(-c3ccncc3)no2)cc1 | -15.3% |
| O=C(NNc1cc(Cl)cc(Cl)c1)c1c(F)cccc1Cl | -9.66% |
| COc1cccc(NC(=O)CN(C)CC(=O)Nc2ccc3c(c2)CCC3)c1 | -11.1% |
| COc1ccc(CCNC(=O)C(=O)NCC2OCCN2S(=O)(=O)c2cccs2)cc1OC (configuration not stated) | -6.36% |
| CNC(=S)N1N=C(c2ccccc2)CC1c1ccc(Br)cc1 (configuration not stated) | -4.9% |

| SMILES | inhibition |
| --- | --- |
| CN(Cc1c(F)cccc1Cl)C(=O)CNC(=O)c1ccc2c(c1)OCO2 | -13.3% |
| COc1ccc(/C=C2/SC(=O)N(CCCCCC(=O)Nc3ccccc3C(=O)O)C2=S)cc1 | 63.7% (active) |
| CCN(CC)S(=O)(=O)c1ccc(C)c(NC(=O)COc2ccc(Br)cc2Cl)c1 | 9.17% |
| CC1CCN(C(=O)c2ccc(CSc3ccc(Cl)cc3)cc2)CC1 | 15.6% |
| COc1ccc(OC)c(-c2csc(-c3cccs3)n2)c1 | -21.1% |
| Cc1ccc(NC(=O)CN2CCc3ccccc3C2)cc1 | -1.22% |
| CC(OC(=O)c1ccc2ccccc2n1)C(=O)c1ccccc1 (configuration not stated) | 65.8% (active) |
| Cc1cc(O)c(NC(=O)c2ccc(C)c([N+](=O)[O-])c2)cc1C | -1.6% |
| O=C(COC(=O)c1n[nH]c2ccccc12)Nc1ccccc1Br | -4.53% |
| O=C(Oc1ccc(Br)cc1C(=S)N1CCOCC1)c1cccc([N+](=O)[O-])c1 | -3.34% |
| CCCCC(CC)C(=O)Nc1ccc(Cl)cn1 (configuration not stated) | 0.311% |
| O=c1c2c(nc3n1CCCCC3)sc1c(O)cccc12 | 51.8% (active) |
| CCCNC(=S)NC1CC2CCCC(C1)N2CC(C)C (configuration not stated) | -7.92% |
| O=c1ccnc(Nc2ccc(Cl)cc2)[nH]1 | -2.45% |
| COc1ccc(OC)c(C(=O)c2coc3ccc(OC)cc23)c1 | -18.1% |
| COc1ccc(-c2[nH]nc(-c3ccccc3)c2-c2nc3ccccc3[nH]2)cc1 | -1.01% |
| N=c1c2c3c(sc2ncn1CCCN1CCOCC1)CCCCC3 | 3.22% |
| CC(C)c1ccccc1OCC(O)CN(CC(O)COc1cccc2ccccc12)C(C)C (configuration not stated) | -38.4% |
| O=C(O)c1c(NC(=O)N2CCCC2)sc2c1CCCC2 | 9.21% |
| Cn1cc(CN2CCCC(CO)C2)c(-c2ccc(Oc3ccccc3)cc2)n1 (configuration not stated) | -24.4% |
| O=C(COc1ccc(Cl)cc1)NCc1nnc(SCC(=O)NCC2CCCO2)o1 (configuration not stated) | -1.58% |
| Cc1cc2c(=O)n(C)c(SCC(=O)c3cc4ccccc4o3)nc2s1 | 15.6% |
| CCn1cc(C(=O)OCC(=O)Nc2cccc(C)c2)c(=O)c2ccc(C)nc21 | -16.3% |
| COC(=O)C1=C(C(=O)OC)[C@@H]2N(C)c3ccccc3[C@@]23C[C@@H](C(=O)OC)N(C(C)=O)C3=N1 | 3.79% |
| CC(OC(=O)CNS(=O)(=O)/C=C/c1ccccc1)C(=O)Nc1ccc(S(=O)(=O)N2CCCC2)cc1 (configuration not stated) | 1.69% |
| CSc1ccccc1-c1nnc(-c2ccc(Cl)cc2)o1 | 26.3% |

| SMILES | inhibition |
| --- | --- |
| O=C(NCc1ccco1)C(c1ccncc1)N(C(=O)Cn1nnc2ccccc21)c1ccccc1 (configuration not stated) | -7.82% |
| COc1ccc(C(C)NC(=S)NC2CCCCC2)cc1OC (configuration not stated) | -13.2% |
| CC(C)c1cc(C(=O)N/N=C/C(Br)=C/c2ccccc2)n[nH]1 | 2.83% |
| CCN(CC)CCOCCOc1ccc(Cl)c2ccccc12 | -6.66% |
| O=C(ON=C1CCN(S(=O)(=O)c2ccccc2)CC1)c1ccc(Cl)cc1 | 55.9% (active) |
| COC(=O)c1c(C)oc(C)c1S(=O)(=O)NCc1ccc(Cl)cc1 | -15.4% |
| Brc1ccc(C2CC(c3ccccc3)=Nc3ccccc3N2)cc1 (configuration not stated) | 81.3% (active) |
| CC(=O)Nc1ccc(/C=N/NC(=O)c2cccs2)cc1 | 58.1% (active) |
| COc1ccc2c(C)cc(SCC(=O)NCC3CCCO3)nc2c1 (configuration not stated) | 2.3% |
| Cc1ccc(C(=O)NNC2=Nc3cc([N+](=O)[O-])ccc3OC2)cc1 | -18.4% |
| CCCCOc1ccc(-c2nnc(-c3ccco3)o2)cc1 | 67.2% (active) |
| Cc1ccc(O)c(CNc2nc3ccccc3n2C)c1 | 51.5% (active) |
| CCN(CC)CCCNC(=O)COc1ccc2oc3c(c2c1)CCCC3 | -9.52% |
| COc1ccc(Cl)cc1NS(=O)(=O)c1cccc(C(=O)NCC2CCCO2)c1 (configuration not stated) | -6.29% |
| S=c1[nH]c(-c2cccs2)cn1-c1ccccc1 | -4.29% |
| Cc1ccn(-c2cccc(-n3ccc(C)n3)n2)n1 | -0.107% |
| CCOC(=O)C(NC(C)=O)C(=O)Nc1ccc(OC)cc1 (configuration not stated) | 4.26% |
| CN1C(=O)/C(=C\c2cc(Br)cs2)c2ccccc21 | 66.3% (active) |
| Cc1ccc2c(c1)N(C(=O)CCC(=O)N1CCc3ccccc3C1)CCO2 | 10.2% |
| O=C(O)C1OC(C(=O)O)C2C1C(F)(F)C2(F)F (configuration not stated) | -10.3% |
| COc1ccc(C(=O)Nc2ccc3c(c2)OCO3)cc1OC | 80.8% (active) |
| c1c2c(cc3sc(N4CCCCC4)nc13)OCCO2 | 7.27% |
| CC(C)(C)NC(=O)Cn1c(SCC(=O)Nc2nccs2)nc2ccccc21 | 1.04% |
| O=C(Nc1ccnn1C1CCN(Cc2cccc(OCCO)c2)CC1)C1CCCC1 | -17.8% |
